Measurements published in PMC11062922 (Nature Chemical Biology, 2023).
Read-outs that look alike come from different tables or passages of the source.

How the values were obtained:
Design in all cases: species or system human, MV4-11 + K-562 + COLO205 + SK-N-BE2 + OVCAR-8
ACAD8 = conditions: read-out: apparent Kd, n = 1
MAP2K5 = conditions: read-out: apparent Kd; compound concentrations: 100 nM and 1000 nM (sheet 'Samples'), CATDS: 9.4548103744077197E-2; n = 1
FN3KRP = conditions: read-out: apparent Kd, n = 1
CDK16 = conditions: read-out: apparent Kd, n = 1
CDK17 = conditions: read-out: apparent Kd, n = 1
AKT1 = conditions: read-out: apparent Kd, n = 1
CDKL5 = conditions: read-out: apparent Kd; compound concentrations:100 nM and 1000 nM (sheet 'Samples'); n = 1
MAPK14 = conditions: read-out: apparent Kd, n = 1
RIOK2 = conditions: read-out: apparent Kd, n = 1
DDR2 = conditions: read-out: apparent Kd, n = 1
JAK2 = conditions: read-out: apparent Kd; compound concentrations:100 nM and 1000 nM (sheet 'Samples'); n = 1
CSNK1D = conditions: read-out: apparent Kd, n = 1
FLT4 = conditions: read-out: apparent Kd; compound concentrations:100 nM and 1000 nM (sheet 'Samples'); n = 1
BMPR1B = conditions: read-out: apparent Kd; compound concentrations: 100 nM and 1000 nM (sheet 'Samples'), CATDS: 9.3434375492385105E-2; n = 1
EPHB1 = conditions: read-out: apparent Kd; compound concentrations:100 nM and 1000 nM (sheet 'Samples'); n = 1
TGFBR1 = conditions: read-out: apparent Kd; compound concentrations: 100 nM and 1000 nM (sheet 'Samples'), CATDS: 4.6246179171744603E-2; n = 1
[1] = compound concentrations:100 nM and 1000 nM (sheet 'Samples')

Cc1ccc(NC(=O)Nc2ccccc2)cc1-c1ccc(C(=O)Nc2ccncc2)cc1 [GSK1398471A]
potency estimated from few doses (ACAD8; compound concentrations: 100 nM and 1000 nM (sheet 'Samples'), CATDS: 9.6825044114723993E-2): 2180 nM
potency estimated from few doses (MAP2K5): 2350 nM

COc1cccc(C2=C(c3cn(C)c4c(C)cccc34)C(=O)NC2=O)c1 [RO3301012-000]
potency estimated from few doses (FN3KRP; compound concentrations: 100 nM and 1000 nM (sheet 'Samples'), CATDS: 0.113294190935364): 1300 nM

Cl.Fc1cccc(COc2ccc(Nc3ncnc4cc(-c5ccc[nH]5)sc34)cc2Cl)c1 [GW693881A]
potency estimated from few doses (FN3KRP; compound concentrations: 100 nM and 1000 nM (sheet 'Samples'), CATDS: 0.20216809637719099): 791 nM

Cn1cc(C2=C(c3cn(CCCCCO)c4ccccc34)C(=O)NC2=O)c2ccccc21 [RO0318053-000]
potency estimated from few doses (FN3KRP; compound concentrations: 100 nM and 1000 nM (sheet 'Samples'), CATDS: 0.23703756302713999): 69.9 nM

COc1ccc(S(=O)(=O)NC2CCN(c3cc(C)nc(Nc4cccc(C#N)c4)n3)CC2)cc1.O=C(O)C(F)(F)F [GSK1653539A]
potency estimated from few doses (FN3KRP; compound concentrations: 100 nM and 1000 nM (sheet 'Samples'), CATDS: 0.40384988174316899): 910 nM

CS(=O)(=O)c1ccc(-c2nc3n(c2-c2ccncc2)CCC3)cc1 [SKF-105942]
potency estimated from few doses (ACAD8; compound concentrations: 100 nM and 1000 nM (sheet 'Samples'), CATDS: 0.13672361229607899): 1400 nM

COc1ccccc1C(=O)c1cnc(NC2CCN(S(C)(=O)=O)CC2)nc1N [RO4514610-000]
potency estimated from few doses (CDK16; [1]): 721 nM
potency estimated from few doses (CDK17; [1]): 732 nM

Nc1c(C(=O)c2ccccc2)cnn1-c1ccc(F)cc1 [RO1151246-000]
potency estimated from few doses (ACAD8; [1]): 1760 nM
potency estimated from few doses (AKT1; [1]): 1460 nM
potency estimated from few doses (CDKL5): 997 nM
potency estimated from few doses (MAPK14; compound concentrations: 100 nM and 1000 nM (sheet 'Samples'), CATDS: 4.1752144248388801E-2): 1630 nM
potency estimated from few doses (RIOK2; [1]): 1700 nM

COc1cc(N2CCN(C(C)C)CC2)ccc1Nc1nc(Nc2cccc(F)c2C(=O)O)c2cc[nH]c2n1 [GSK1819799A]
potency estimated from few doses (AKT1; compound concentrations: 100 nM and 1000 nM (sheet 'Samples'), CATDS: 4.312239107291E-2): 1940 nM
potency estimated from few doses (CDK17; compound concentrations: 100 nM and 1000 nM (sheet 'Samples'), CATDS: 4.1653075396407099E-2): 2170 nM

Cc1ccc(C(=O)NC2CC2)cc1-c1ccc2[nH]ncc2c1 [GW820759X]
potency estimated from few doses (FN3KRP; compound concentrations: 100 nM and 1000 nM (sheet 'Samples'), CATDS: 0.34838904093032003): 1060 nM

Cc1ccc(-n2nc(C(C)(C)C)cc2NC(=O)Nc2ccc(OCCN3CCOCC3)cc2)cc1 [BIRB0876BS]
potency estimated from few doses (ACAD8; [1]): 2100 nM
potency estimated from few doses (DDR2; [1]): 1140 nM
potency estimated from few doses (JAK2): 748 nM

Cl.Oc1ccc2ncnc(Nc3ccc(OCc4ccccc4)cc3)c2c1 [GI262866A]
potency estimated from few doses (FN3KRP; [1]): 762 nM
potency estimated from few doses (MAPK14; [1]): 770 nM

Cc1ccc(CC(=O)N2CCc3cc(-c4cn(C)c5ncnc(N)c45)ccc32)cc1 [GSK2634758A]
potency estimated from few doses (FN3KRP; compound concentrations: 100 nM and 1000 nM (sheet 'Samples'), CATDS: 0.17784341210851801): 1240 nM

Cn1cc(C2=C(c3ccccc3[N+](=O)[O-])C(=O)NC2=O)c2ccccc21 [RO0317753-000]
potency estimated from few doses (CDK16; compound concentrations: 100 nM and 1000 nM (sheet 'Samples'), CATDS: 7.8370889513180206E-2): 1340 nM
potency estimated from few doses (FN3KRP; compound concentrations: 100 nM and 1000 nM (sheet 'Samples'), CATDS: 8.17359273490917E-2): 1130 nM

COc1ccc(Nc2nccc(N3CCC(NC(=O)Nc4cccc(OC)c4)C3)n2)cc1 (stereo not shown) [GSK1379742A]
potency estimated from few doses (ACAD8; compound concentrations: 100 nM and 1000 nM (sheet 'Samples'), CATDS: 0.11167502777980801): 2090 nM

Cc1ccc(NC(=O)c2ccc(Cl)cc2)cc1-c1ccc(C(=O)Nc2ccncc2)cc1 [GSK1398467A]
potency estimated from few doses (CSNK1D; compound concentrations: 100 nM and 1000 nM (sheet 'Samples'), CATDS: 0.16187565637937301): 2020 nM
potency estimated from few doses (FN3KRP; compound concentrations: 100 nM and 1000 nM (sheet 'Samples'), CATDS: 0.20437737337719999): 1180 nM

COc1ccc(COc2ccc(Cc3cnc(N)nc3N)cc2OC)cc1 [GW632580X]
potency estimated from few doses (ACAD8; [1]): 1640 nM

NS(=O)(=O)c1cccc(-c2ccc3nccc(-c4cccc(S(N)(=O)=O)c4)c3c2)c1 [GW867253X]
potency estimated from few doses (ACAD8; compound concentrations: 100 nM and 1000 nM (sheet 'Samples'), CATDS: 0.48469015722886899): 2110 nM

Fc1cccc(COc2ccc(Nc3ncncc3C#Cc3ccccc3)cc2Cl)c1 [GW651576X]
potency estimated from few doses (ACAD8; compound concentrations: 100 nM and 1000 nM (sheet 'Samples'), CATDS: 5.0604868868818903E-2): 1740 nM
potency estimated from few doses (AKT1; compound concentrations: 100 nM and 1000 nM (sheet 'Samples'), CATDS: 4.6282631455897803E-2): 2130 nM
potency estimated from few doses (CDK17; compound concentrations: 100 nM and 1000 nM (sheet 'Samples'), CATDS: 4.4959210496165199E-2): 2290 nM
potency estimated from few doses (RIOK2; compound concentrations: 100 nM and 1000 nM (sheet 'Samples'), CATDS: 5.4268483350181501E-2): 1510 nM

COc1cc(F)c(F)c(F)c1C(=O)c1cnc(NC2CCN(S(C)(=O)=O)CC2)nc1N [RO4600703-000]
potency estimated from few doses (CDK16; [1]): 51 nM
potency estimated from few doses (CDK17; [1]): 77.3 nM
potency estimated from few doses (FN3KRP; [1]): 549 nM

CCS(=O)(=O)c1ccc(OC)c(Nc2ncc(-c3cccc(F)c3)o2)c1 [GW621970X_KCGS]
potency estimated from few doses (ACAD8; [1]): 2330 nM
potency estimated from few doses (FLT4): 574 nM

CC(=O)Nc1ccc2c(C3=C(c4cn(C)c5ccccc45)C(=O)NC3=O)cn(C)c2c1 [RO0317596-000]
potency estimated from few doses (FN3KRP; compound concentrations: 100 nM and 1000 nM (sheet 'Samples'), CATDS: 0.121909442798699): 1250 nM

Clc1ccc(-c2nn3ncccc3c2-c2ccnc(Nc3ccccc3)n2)cc1 [GW829055X]
potency estimated from few doses (ACAD8; compound concentrations: 100 nM and 1000 nM (sheet 'Samples'), CATDS: 3.9352617982793499E-2): 1220 nM
potency estimated from few doses (AKT1; compound concentrations: 100 nM and 1000 nM (sheet 'Samples'), CATDS: 3.4502228955022099E-2): 1670 nM
potency estimated from few doses (BMPR1B): 264 nM
potency estimated from few doses (CDK17; compound concentrations: 100 nM and 1000 nM (sheet 'Samples'), CATDS: 3.0637739748937999E-2): 2340 nM
potency estimated from few doses (RIOK2; compound concentrations: 100 nM and 1000 nM (sheet 'Samples'), CATDS: 3.5482707178261498E-2): 1560 nM

Fc1ccc(-c2ncn(C3CCNCC3)c2-c2ccnc(Oc3ccc4c(c3)OCO4)n2)cc1 [SB-250715]
potency estimated from few doses (ACAD8; [1]): 1570 nM
potency estimated from few doses (AKT1; [1]): 2330 nM
potency estimated from few doses (CDK16; [1]): 2360 nM
potency estimated from few doses (CSNK1D; [1]): 271 nM
potency estimated from few doses (MAPK14; [1]): 10.7 nM
potency estimated from few doses (RIOK2; [1]): 1920 nM

NC(=O)c1sc(-n2cnc3ccc(C(F)(F)F)cc32)cc1OCc1ccccc1Br [GW853606X]
potency estimated from few doses (JAK2): 419 nM

NC(=O)c1cccnc1COc1cc(-c2ccc(N3CCOCC3)nc2)cc2ncccc12 [BI01125081]
potency estimated from few doses (ACAD8; [1]): 1930 nM
potency estimated from few doses (DDR2; [1]): 2240 nM
potency estimated from few doses (EPHB1): 738 nM

Cn1cc(C2=C(c3cccc([N+](=O)[O-])c3)C(=O)NC2=O)c2ccccc21 [RO0317474-000]
potency estimated from few doses (FN3KRP; compound concentrations: 100 nM and 1000 nM (sheet 'Samples'), CATDS: 0.16649901321048899): 1070 nM

COc1ccc(-c2nn3ncccc3c2-c2ccnc(Nc3ccc4c(c3)OCCO4)n2)cc1 [GW827106X]
potency estimated from few doses (CSNK1D; compound concentrations: 100 nM and 1000 nM (sheet 'Samples'), CATDS: 4.1816048723515499E-2): 2430 nM
potency estimated from few doses (DDR2; compound concentrations: 100 nM and 1000 nM (sheet 'Samples'), CATDS: 4.9498926543833199E-2): 1520 nM
potency estimated from few doses (MAPK14; compound concentrations: 100 nM and 1000 nM (sheet 'Samples'), CATDS: 7.81285273726149E-2): 610 nM
potency estimated from few doses (TGFBR1): 1810 nM

Nc1nc(-c2ccccn2)c(-c2ccnc3ccccc23)s1 [GW548057X]
potency estimated from few doses (CSNK1D; [1]): 1800 nM
